Assay outcomes from PubChem BioAssay.
aSyn yeast inh: rescues yeast growth from alpha-synuclein toxicity; Yeast expressing alpha-synuclein, growth rescue, BacTiter-Glo, 24 h; hit rate 0.14% among 370,000; Potency, µM (titrated, usually from 46.1 µM), inactives show at the highest dose growth rescue (activation), hits mostly activators; AID 652106; also: potency is read from the fitted curve at half-maximal effect; % of control where 0% means no effect; nearly all actives have a fitted effect of over 65% in size
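Readout is rescue of growth in alpha-synuclein-expressing yeast, so inhibitors of toxicity appear as activators. Growth after 24 hr at 30 deg C in galactose medium is quantified by luminescence.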
Abeta rescue: restores growth of yeast expressing A-beta42 peptide; yeast expressing A-beta42, growth rescue, OD600, 48 h; response scale: 0% DMSO, 100% iron-clioquinol control; Potency, µM (series often up to 46.1 µM), usual class: activators; hit rate 0.063% among 410,000; also: potency is read from the fitted curve at half-maximal effect; nearly all actives have a fitted effect of over 55% in size
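Growth rescue measured by 600 nm absorbance after 48 h yeast culture at 30 C with compound. Values normalized between DMSO and an equimolar ferric chloride plus clioquinol control.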
TDP43 rescue: TDP-43 toxicity inhibition in yeast; TDP-43 expressing yeast growth rescue, BacTiter-Glo, 24 h; Potency, µM (titrated, usually from 46.1 µM), inactives show at the top dose growth rescue (activation), hits mostly activators; hit rate 1.8% among 410,000; also: potency is read from the fitted curve at half-maximal effect; % of control where 0% means no effect; nearly all actives have a fitted effect of over 50% in size
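Galactose-induced TDP-43 yeast, OD600=0.02, compound pinned; 24 hr, 30 deg C; BacTiter-Glo luminescence for growth. Inhibitors of TDP-43 toxicity read as activators.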
IDH1 R132H inh: human IDH1 R132H inhibition; Potency, µM (top dose mostly 76.6 µM), without a hit: at the top dose activity change, negative = inhibition, actives largely listed as inhibitors; hit rate 0.093% among 390,000; O75874; IDH1-R132H enzyme, NADPH consumption, diaphorase/resazurin fluorescence; AID 602179; also: potency is read from the fitted curve at half-maximal effect; % is scaled to controls: 0 for no effect and ±100 for the full control effect; nearly all actives have a fitted effect of over 65% in size
Target sequence (O75874 whole entry R132H, stated change not applied): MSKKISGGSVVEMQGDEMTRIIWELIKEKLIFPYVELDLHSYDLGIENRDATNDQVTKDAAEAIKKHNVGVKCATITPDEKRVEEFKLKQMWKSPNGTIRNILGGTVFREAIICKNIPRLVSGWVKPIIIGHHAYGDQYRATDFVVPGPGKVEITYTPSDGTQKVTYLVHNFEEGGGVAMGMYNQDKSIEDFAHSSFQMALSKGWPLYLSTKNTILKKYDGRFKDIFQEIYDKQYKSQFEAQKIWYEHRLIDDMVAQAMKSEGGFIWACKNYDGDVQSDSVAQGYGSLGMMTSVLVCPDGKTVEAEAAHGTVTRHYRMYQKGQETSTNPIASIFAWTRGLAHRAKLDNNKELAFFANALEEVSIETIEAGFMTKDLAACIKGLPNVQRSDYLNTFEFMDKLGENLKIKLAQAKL
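IDH1-R132H (0.5 ug/mL dispensed) in pH 7.5 Tris buffer was preincubated 30 min with compound, then given a substrate mix of 0.016 mM NADPH and 2 mM alpha-KG for 80 min at room temperature; remaining NADPH was read by diaphorase/resazurin fluorescence.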
LDHA inh: blocks human lactate dehydrogenase A; P00338; purified LDHA, NADH/diaphorase-resazurin fluorescence; hits give low values; activity change, % (values are at about 110 or 230 µM); hit rate 0.15% among 480,000; in the data active = activity change below about -30%; inconclusive = mostly about -25% to -30%;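 also: plate controls were DMSO wells for no effect and wells without enzyme for full effect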
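Human LDH5 (2 nM) was incubated with 0.06 mM NADH and 0.2 mM pyruvate for 5 min at room temperature in Tris pH 7.4. Remaining NADH was coupled through diaphorase/resazurin, and resorufin fluorescence was read at 0 and 20 min.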
FUS yeast rescue: rescues growth of FUS-expressing yeast | S. cerevisiae FUS-expressing, growth rescue, OD600, 24 h | Potency, µM (doses to about 76.6 µM), most hits filed as activators | hit rate 0.24% among 390,000;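 also: potency is read from the fitted curve at half-maximal effect; plate controls were DMSO vehicle for no effect and reference control for full effect; nearly all actives have a fitted effect of over 55% in size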
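Compound concentration series was pinned onto galactose-induced FUS-expressing yeast seeded at OD 0.005. Plates sat 24hr at 30C; absorbance at 600 nm gave growth. DMSO served as background control.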
Active calls of the source: *; [ ] = remark or other dose. This is a sample that favours compounds with a hit; in the whole collection about 2% have one here. Unless noted, calls follow the shape of the dose curve; as a rule, active = well fitted curve in the direction sought with a large enough effect; inconclusive = small, poorly fitted or top-dose-only effect, or another doubt; inactive = no such curve, though single readings can be large; an effect the other way counts as inactive or inconclusive.

For Clc1ccccc1C1CC(c2ccccc2)=Nc2ccccc2N1 (configuration not stated) the results were aSyn yeast inh 18%, Abeta rescue inactive, TDP43 rescue inconclusive, IDH1 R132H inh 3%, LDHA inh -4 and FUS yeast rescue inactive.
Screening Cc1ccc(S(=O)(=O)NCCc2csc(-c3cccc(F)c3)n2)cc1 returned Abeta rescue inactive, TDP43 rescue 18µM*, IDH1 R132H inh 26%, LDHA inh 3 and FUS yeast rescue inactive.
For O=C(OCc1ccccc1Cl)c1ccc(-n2cnnc2)cc1 the results were aSyn yeast inh 12%, Abeta rescue inactive, TDP43 rescue 13µM*, IDH1 R132H inh 7%, LDHA inh -9 and FUS yeast rescue inactive.
Cc1nc(-c2cc3ccc(OCC(=O)NC4CC4)cc3oc2=O)cs1 was read as LDHA inh -3.
`O=C(Cc1ccccc1)c1c[nH]c(C(=O)C(Cl)(Cl)Cl)c1` gave aSyn yeast inh 3%, Abeta rescue inactive, TDP43 rescue 13µM*, IDH1 R132H inh 0%, LDHA inh -1 and FUS yeast rescue inactive.
For COc1ccc(C(=O)O/N=C(\N)c2ccccc2)cc1 the results were aSyn yeast inh -69%, Abeta rescue inactive, TDP43 rescue inconclusive, IDH1 R132H inh 1%, LDHA inh -6 and FUS yeast rescue inactive.
Screening Cc1cc(SCC(=O)N2CCN(C(=O)c3ccco3)CC2)c(C)cc1Br returned aSyn yeast inh -6%[1.84 µM], Abeta rescue inactive, TDP43 rescue 25µM*, IDH1 R132H inh 4%, LDHA inh -1 and FUS yeast rescue inactive.
Cn1nc(C(=O)Nc2cccc(C(F)(F)F)c2)c2ccccc2c1=O was read as aSyn yeast inh 9%, Abeta rescue inactive, TDP43 rescue 11µM*, IDH1 R132H inh 5% and LDHA inh 1.
Screening COc1ccc(Cl)cc1NC(=O)Cn1cc(C(=O)c2ccc(C)cc2)c(=O)c2ccc(C)nc21 returned Abeta rescue inactive, TDP43 rescue 0%, IDH1 R132H inh -2%, LDHA inh -12 and FUS yeast rescue inactive.
Screening COc1ccc([C@H]2CC(=O)C=C(c3ccc4[nH]ccc4c3)C2)cc1OC returned aSyn yeast inh 2%, Abeta rescue inactive, TDP43 rescue 22µM*, IDH1 R132H inh 4%, LDHA inh -1 and FUS yeast rescue inconclusive.
Screening CCOC(=O)C1=C(c2ccccc2)NC(=S)NC1c1ccccc1 (configuration not stated) returned LDHA inh 2.
For O=C(CCc1c[nH]c2ccccc12)OCc1ccccc1 the results were LDHA inh 2.
N#C/C(=C/c1ccc(F)cc1)C(=O)c1c[nH]c2cc(F)ccc12 was read as LDHA inh 0.
Screening O=Nc1c(O)n(Cc2ccc(Cl)c(Cl)c2)c2ccccc12 returned aSyn yeast inh 13µM*, Abeta rescue inactive, TDP43 rescue -92%, IDH1 R132H inh 4%, LDHA inh -4 and FUS yeast rescue inactive.
`O=C(NCc1ccco1)c1ccc(N2CCCCC2)c([N+](=O)[O-])c1` gave aSyn yeast inh 6%, Abeta rescue inactive, TDP43 rescue inconclusive, IDH1 R132H inh -8%, LDHA inh -7 and FUS yeast rescue inactive.
Screening O=C(NC(=S)NCc1ccccc1)c1cccnc1 returned aSyn yeast inh -1%, Abeta rescue inactive, TDP43 rescue 3%, IDH1 R132H inh -8%, LDHA inh -8 and FUS yeast rescue inactive.
COc1ccc(C(=O)Nc2ccc3oc(-c4ccncc4)nc3c2)cc1Br was read as LDHA inh -33*.
COC(CNC(=O)CS(=O)Cc1nc(-c2ccccc2Cl)oc1C)OC (configuration not stated) was read as LDHA inh 7.
Screening C[C@H]1CN([C@@H](C)CO)C(=O)CCCn2cc(nn2)CO[C@@H]1CN(C)S(=O)(=O)c1ccc2ccccc2c1 returned aSyn yeast inh 3.5µM*, Abeta rescue inactive, TDP43 rescue 12%, IDH1 R132H inh -1%, LDHA inh -1 and FUS yeast rescue inactive.
For CC(=O)N1CCc2c(sc(NC(=O)CSc3ccccc3)c2-c2nc3ccccc3s2)C1 the results were aSyn yeast inh 4µM*, Abeta rescue inactive, TDP43 rescue 23%, IDH1 R132H inh -6%, LDHA inh 0 and FUS yeast rescue inconclusive.
Screening COc1ccc(CNC(=O)CSc2nc3ccc(NC(=O)c4ccccc4F)cc3s2)cc1 returned LDHA inh -2.
Screening Cc1nn(CC(=O)N2CCN(C(=O)CC(C)C)CC2)c(=O)c2ccccc12 returned LDHA inh 5.
`Cc1ccc(C2CC(c3cccs3)=NN2C(=O)CCl)cc1` (configuration not stated) gave aSyn yeast inh 1%, Abeta rescue inactive, TDP43 rescue 13µM*, IDH1 R132H inh 5%, LDHA inh -2 and FUS yeast rescue inactive.
CCOc1ccccc1N(C)C(=O)C1CCCN(c2ncnc3c2nc2n3CCCCC2)C1 (configuration not stated) was read as Abeta rescue inactive, TDP43 rescue 12%, IDH1 R132H inh -8%, LDHA inh -1 and FUS yeast rescue inactive.
For CCCCCCCCCOc1cccc(CNc2cccc3ccccc23)c1 the results were LDHA inh 25.
For CCCOc1ccc(F)cc1-c1cc(C(=O)NCc2ccco2)[nH]n1 the results were aSyn yeast inh inconclusive, Abeta rescue inactive, TDP43 rescue 14µM*, LDHA inh -5 and FUS yeast rescue inactive.
`CCC(=O)Nc1ccc(C(C)NCc2ccsc2)cc1` (configuration not stated) gave LDHA inh 12.
Screening Cc1oc2cc(OCC(=O)Nc3ccc(O)cc3)ccc2c(=O)c1-c1ccccc1 returned LDHA inh -3.
